Bioassay records as filed in PubChem BioAssay.
D1 agonist – agonists of human D1 dopamine receptor; P21728; HEK293 T-REx D1 cells, calcium flux, agonist mode; activation, % at 2 µM; hit rate 1% among 360,000; further: 0% is about no effect
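Tetracycline-induced HEK293 TREx D1 cells, force-coupled to calcium signalling, were dye-loaded with a no-wash calcium kit. Compound was pin-added after a 10 s baseline. Fluorescence was read kinetically at 1 cycle/s for 180 s, with calcium rises flagged as agonism.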
TRHR agonist – agonists of human TRH receptor. hit rate 0.18% among 360,000. TRHR cells, calcium flux fluo-8, FDSS agonist mode. activation, % at 2 µM. P34981; further: 0% is about no effect
Target sequence (P34981 whole entry, looked up): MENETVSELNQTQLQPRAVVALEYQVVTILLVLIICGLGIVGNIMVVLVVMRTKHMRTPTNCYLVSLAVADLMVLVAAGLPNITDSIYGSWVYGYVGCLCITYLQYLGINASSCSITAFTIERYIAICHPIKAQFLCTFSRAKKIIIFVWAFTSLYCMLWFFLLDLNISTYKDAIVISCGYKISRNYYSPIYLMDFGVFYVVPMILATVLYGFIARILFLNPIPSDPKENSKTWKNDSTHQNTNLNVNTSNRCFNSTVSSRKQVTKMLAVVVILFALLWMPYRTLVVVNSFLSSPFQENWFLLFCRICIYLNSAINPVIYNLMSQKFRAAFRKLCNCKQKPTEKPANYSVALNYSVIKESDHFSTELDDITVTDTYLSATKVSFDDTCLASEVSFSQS
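In this calcium-flux screen, cells bearing human TRHR are dye-loaded with fluo-8, baselined for 10 cycles, then exposed to library compounds; positive kinetic calcium responses during the agonist phase mark hits, with TRH as control.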
TRHR enhancer – allosteric enhancers of human TRH receptor; AID 493056; P34981; hit rate 0.66% among 360,000; enhancement, % at 2 µM; TRHR cells, fluo-8 calcium fluorescence, EC20 TRH enhancement; in the data active means enhancement above about 30%; further: 0% is about no effect
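TRHR-expressing cells loaded with fluo-8 calcium dye were read kinetically (ex 480/em 530) during compound addition, then stimulated with an EC20 of TRH (10 nM final). Enhancement of the Gq-mediated intracellular calcium response was scored.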
D1 antagonist – blocks dopamine activation of the human D1 receptor; P21728; HEK293 TREx D1 cells, calcium flux, dopamine EC80; active compounds read low; activity change, negative = inhibition, % at 10 µM; hit rate 3.2% among 360,000; AID 504652; in the data active means activity change below about -30%; further: on the % scale 0 is the no-effect control and ±100 the full control effect
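After overnight tetracycline induction at 30 C, force-coupled D1 HEK293 cells took up a no-wash calcium dye at room temperature. Compounds were added and monitored 180 s, and the response to EC80 dopamine was then recorded.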
D1 potentiator – human D1 dopamine receptor positive modulation; P21728; HEK293 TREx D1 cells, calcium flux, dopamine EC20 potentiation; AID 504651; potentiation, % at 10 µM; hit rate 0.036% among 360,000; in the data active means potentiation above about 30%; further: 0% is about no effect
Starred values were filed as active, the others as inactive; . = no result given; ! = repeats disagree. A selection: hits, their analogues and other compounds. The true share with any hit is near 4.6%. Unless noted, no stated cut-off is given here; in the data, active means activation above about 30%; inactive means the rest.

SMILES	D1 agonist	TRHR agonist	TRHR enhancer	D1 antagonist	D1 potentiator
Cc1ccc(S(=O)(=O)N(C)C)cc1NC(=O)COC(=O)CCC1CCCCC1	5	0	1	-39*	-4
COc1ccc(Cl)cc1N1CCN(CCNC(=O)Nc2ccccc2C)CC1	8	0	-3	-15	-10
Cc1cc(=O)n2nc(N3CCC(C(=O)Nc4ccc(Br)c(C)c4)CC3)sc2n1	0	0	1	9	-3
CC(=O)c1ccc(NC(=O)c2cc3c(=O)oc4ccc(C)cc4c3s2)cc1	1	0	-1	6	-1
CCOc1ccc(C(c2c(O)cc(C)n(CCOC)c2=O)N2CCN(c3ccccc3)CC2)cc1 (stereo unspecified)	0	1	3	8	-2
Cc1ccc(-n2c(CCC(=O)O)ccc2-c2cccs2)cc1	4	0	6	9	-3
O=C(NCCOc1ccccc1)c1cc(C(=O)NCCOc2ccccc2)cc([N+](=O)[O-])c1	9	0	-3	-40*	-7
O=C(/C=C/c1ccccc1O)c1ccc(Cl)cc1	3	1	8	-12	-2
CCOC(=O)N1CCc2c(sc(NCc3cccs3)c2C(=O)Nc2cc(Cl)ccc2OC)C1	2	0	-4	-1	-6
O=C(Cc1ccccc1)N(Cc1cccnc1)c1nc2ccc(F)cc2s1	7	1	-6	.	-2
Nc1nc(C(F)(F)F)c(Br)c(=O)n1N	1	1	-24	-30*	-5
O=C1CCCc2ccccc2N1Cc1cccc(F)c1	1	-2	34*	8	1
CCc1ccc(NC(=O)C2CCN(C(=O)[C@@H]3Cc4ccccc4CN3)CC2)cc1	32*	1	0	8	-2
CC(C)(C)/C(O)=C/c1nc2ccccc2[nH]c1=O	45*	1	5	-7	-1
CC(C)c1nc2ccccc2n1CC(O)COC1CCCCC1 (stereo unspecified)	1	0	2	-7	-1
CCN(CC)CCNC(=O)Nc1ccc2c(c1)N(Cc1ccccc1)C(=O)c1ccccc1S2	0	2	-5	12	-1
O=C(CCC(=O)c1ccc(Cl)s1)Nc1ncccc1O	7	0	1	4	.
CCOC(=O)C1=C(CN2CCN(c3ccccc3F)CC2)NC(=O)NC1c1ccc(OC)cc1 (stereo unspecified)	-1	0	-3	5	3
COc1cc(C2CC(=O)N(Cc3ccc(F)cc3)c3ccccc3S2)cc(OC)c1OC (stereo unspecified)	3	0	-9	-4	-4
CCC(CC)C(=O)N1CCN(Cc2nc3ccccc3c(=O)[nH]2)CC1	2	-1	32*	-2	-2
O=C(CCc1ccccc1Cl)Nc1cccc(S(=O)(=O)N2CCCC2)c1	7	-1	15	-32*	5
O=C(NCc1ccccc1)C1CCCN1C(=O)Nc1ccccc1[N+](=O)[O-] (stereo unspecified)	1	0	6	-31*	11
Cc1ccc(CS(=O)(=O)CCC(=O)NCc2cccs2)cc1	-1	-1	3	-32*	-8
COC(=O)c1cc(Br)c(=O)n(CC(C)C)c1	1	-1	31*	-1	3
CCN1CCN(Cc2ccc(OCc3ccccc3)c(OC)c2)CC1	1	2	19	7	-3
SMILES	D1 agonist	TRHR agonist	TRHR enhancer	D1 antagonist	D1 potentiator
CC(C)(C)C(=O)NCCc1csc2nc(-c3ccc(F)cc3)nn12	4	0	2	0	0
COc1ccc(NC(=O)CSc2nnc(Cc3cccn3C)n2-c2ccc(F)cc2)cc1OC	0	-1	0	-45*	-4
CCOC(=O)c1sc2ncn(CC(=O)Nc3cccc(C)c3)c(=O)c2c1C	2	1	2	-35*	2
COc1ccccc1CNC(=O)CCn1c(=O)c2ccccc2n(CC(=O)Nc2cc(Cl)ccc2C)c1=O	18	-1	23	-5	0
CCc1nnc(NS(=O)(=O)c2ccc(NC(=S)NC(=O)c3ccc(OC)cc3)cc2)s1	2	0	1	-32*	11
CCCNS(=O)(=O)c1ccc(NC(=O)Cc2cccs2)cc1	3	0	2	-33*	-8
Cc1nn(CCCC(=O)Nc2cc(Oc3ccc(F)cc3)cc([N+](=O)[O-])c2)c(C)c1[N+](=O)[O-]	9	1	1	-36*	-3
CCOc1ccc(NC(=O)C(C)Sc2nnnn2C)cc1 (stereo unspecified)	0	0	0	-32*	-8
COC(=O)c1ccc(CN2C(=O)c3ccccc3C2=O)cc1	1	-1	-7	4	2
NS(=O)(=O)c1ccc(CCNc2ncnc3c2cnn3-c2cccc(Cl)c2)cc1	0	0	2	-64*	-4
O=C(N/N=C/c1cc([N+](=O)[O-])cc(Br)c1O)C12CC3CCC(CC(C3)C1)C2	122*	29	-2	-32*	14
O=C(c1cc(-c2ccc(Cl)cc2)on1)N1CCc2ccccc2C1	2	1	-1	-1	-5
CCOc1ccccc1CNC(=O)c1cc(-c2ccc(OC)cc2)nc2ccc(C(C)C)cc12	-2	0	-1	16	3
C#CCOCCOCCOCCNc1nc(N2CCN(C(=O)CCCCCCCCCCNC(=O)[C@H](CCCCN)n3cc(C)nn3)CC2)nc(N2CCN(C(=O)CCCCCCCCCCNC(=O)[C@@H]([C@H](C)O)n3cc(C)nn3)CC2)n1	34*	0	20	21	-2
CC(C)CSC1=NSC2=NC(=O)/C(=C\c3coc4ccccc4c3=O)C(=N)N12	240*	51*	-3	-22	-9
Cn1nnnc1Sc1ncnc2scc(-c3ccc(N)cc3)c12	3	-1	9	-4	7
NCC(O)(c1ccc(Cl)cc1)c1ccc(Cl)cc1	51*	18	24	-4	-9
CCCSCCCNC(=O)C1CCN(c2nn3cc(-c4ccc(F)cc4)nc3s2)CC1	-1	0	5	13	0
CN1CCN(CCCC(=O)c2ccc(F)cc2)CC1	0	0	4	-5	-3
COc1cccc(NS(=O)(=O)c2c(C(=O)N3CCCCCC3)c(C)n(C)c2C)c1	2	-1	33*	44	18
Cc1ccc(C(=O)NCCCN2CCOCC2)cc1S(=O)(=O)N1CCCCC1	3	0	0	2	-6
CNC(=O)c1cc2cccc(OC)c2oc1=O	0	0	4	-12	-2
Cc1ccc(C)c(OCCCCn2cnc3ccccc3c2=O)c1	39*	-1	4	-19	-6
